# According to article PMC4552634, “A New Set of Chemical Starting Points with Plasmodium falciparum Transmission-Blocking Potential for Antimalarial Drug Discovery” (PLoS ONE, 2015):
# The whole screen tested about 13,000 compounds, of which about 3,200 (25%) showed an effect of 50% or more. The list shows a part of the results.
# Test system: P. falciparum stage V gametocytes
# Set-up: BacTiter-Glo ATP luminescence viability of purified stage V gametocytes in 384-well plates, per cent inhibition versus DMSO
# Conditions: 48 h, 5 µM; inhibitor
row,Structure (SMILES),% Inhibition [%]
1,CNCCNCc1cccc(-c2cccc(-c3nc4ccc(C(F)(F)F)cc4[nH]3)c2)c1 [TCMDC-132827],52.85
2,O=C(Nc1ccc(Cl)cc1)Nc1nc2ccc([N+](=O)[O-])cc2[nH]1 [TCMDC-137530],30.09
3,Cc1cc(N[C@@H](Cc2ccccc2)C(=O)NCCc2ccccc2)nc(NCCOc2ccccc2)n1 [TCMDC-134879],65.02
4,CC[C@H](C)CNC(=O)c1ccnc(-c2ccc(CN3CCC(N4CCCC4)CC3)cc2)c1 [TCMDC-134250],36.18
5,CC1CC(C)CN(CCCNc2ccc(C(=O)Nc3ccc(C(F)(F)F)cc3)cc2[N+](=O)[O-])C1 (stereo not drawn) [TCMDC-125680],38.66
6,CCCC(C)Nc1nc(C)cc(N[C@@H](CC(C)C)C(=O)NCCOc2ccccc2)n1 (stereo partly drawn) [TCMDC-134898],-16.46
7,COc1cccc(-c2cc(C(=O)Nc3ccc4nc(-c5ccccc5)[nH]c4c3)[nH]n2)c1 [TCMDC-134319],8.642
8,CCn1cc(CN2C(=O)C(c3ccccc3)(c3ccccc3)N=C2N)cn1 [TCMDC-136798],10.89
9,COc1cc2nc(N3CCC(CNC(=O)c4cc5ccccc5s4)CC3)nc(N)c2cc1OC [TCMDC-138189],0.3187
10,O=C(NCCCCCN1CCC(c2c[nH]c3ccccc23)CC1)Nc1ccc(Cl)c(Cl)c1 [TCMDC-139117],79.3
11,O=c1cc(NCCC(CNCc2cc3ccccc3o2)NCc2cc(Br)cc(Br)c2)[nH]c2ccccc12 (stereo not drawn) [TCMDC-140345],70.19
12,CC(C)C1=CC(=NOS(=O)(=O)c2ccccc2)C=C(C(C)C)C1=O [TCMDC-124172],-30.75
13,Cc1cc(O)cc2c(C3CCN(CC4CCN(C(=O)/C=C/c5ccc(Cl)c(Cl)c5)CC4)CC3)c[nH]c12 [TCMDC-140065],-70.17
14,O=[N+]([O-])c1cc(C(c2ccc(O)c([N+](=O)[O-])c2)C(Cl)(Cl)Cl)ccc1O [TCMDC-124158],25.13
15,CC(=NN=C(N)N)c1ccc2ccc3ccccc3c2c1 [TCMDC-137667],76.83
16,CCCCn1c(=N)c(C(=O)NCc2cccnc2)cc2c(=O)n3cccc(C)c3nc21 [TCMDC-124382],12.6
17,COc1ccc(NC(=O)/C=C/c2ccccc2Cl)cc1OCCN1CCC(Cc2cc3ccccc3[nH]2)CC1 [TCMDC-140920],-36.18
18,COC(=O)c1cccc(CNCc2cccc(-c3cccc(-c4nc5cccc(C)c5[nH]4)c3)c2)c1.O=C(O)C(F)(F)F [TCMDC-132946],7.725
19,COc1ccc(-c2csc3ncnc(Cl)c23)cc1 [TCMDC-123805],65.98
20,CC(=O)Nc1cccc(CN(Cc2ccc(-c3ccc(CNCc4cccnc4)cn3)cc2)C(=O)Cc2cccnc2)c1 [TCMDC-141604],-7.365
21,COc1cc2nc(NCc3ccc(S(N)(=O)=O)cc3)nc(Nc3ccc(Oc4ccccc4)cc3)c2cc1OC [TCMDC-138256],65.95

row,Structure (SMILES),% Inhibition [%]
1,CC[C@H]1CN2CC[C@H]1C[C@@H]2[C@@H](O)c1cc(Cl)nc2ccc(OC)cc12 [TCMDC-137467],-42.11
2,CC(Cc1ccc(Cl)cc1)Nc1nc(NC2CCCC2)nc(N2CCC(C#N)(c3ccccc3)CC2)n1 (stereo not drawn) [TCMDC-139928],-79.71
3,CC(C)n1cc(CN2CCCC(C(=O)Nc3cccc(-c4cc5ccccc5[nH]4)c3)C2)cn1 (stereo not drawn) [TCMDC-124681],-62.3
4,COc1ccc(-c2cccc(NC(=O)c3ccc(Cl)cc3)c2)cc1CNC(C)C [TCMDC-132603],87.48
5,CCNc1cc(C(=O)N[C@@H](Cc2ccccc2)[C@H](O)CN[C@@H]2CCc3ccccc32)cc(N2CCCC2=O)c1 [TCMDC-132414],21.82
6,CN1C(C)(C)CC(NC(=O)c2ccc(-c3nc4ccc(Cl)cc4[nH]3)cc2)CC1(C)C [TCMDC-139262],-8.23
7,Cc1cc(N[C@@H](Cc2ccccc2)C(=O)NCc2cccc(F)c2)nc(NCC2CCCCC2)n1 [TCMDC-134928],5.769
8,COc1ccc2nccc([C@@H](O)CN3CCC(NCc4cc5c(Cl)cc(Cl)cc5[nH]4)CC3)c2c1 [TCMDC-140649],102.2
9,Nc1ccn([C@@H]2O[C@H](COC(c3ccccc3)(c3ccccc3)c3ccccc3)[C@@H](O)[C@@H]2O)c(=O)n1 [TCMDC-131864],13.5
10,Cc1ccc(NC(=O)c2ccc(N3CCN(c4ccncc4)CC3)cc2)cc1F [TCMDC-135126],6.025
11,CNC(=O)/C=C/c1cc(NC(=O)Nc2cc(C)nc3c(F)cccc23)ccc1OC [TCMDC-140324],-6.922
12,CN1CCN(c2ccnc3ccc(NC(=O)Nc4ccccc4Br)cc23)CC1 [TCMDC-139342],15.44
13,CC(=O)Nc1ccc2[nH]cc(C3CCN(CCC4CCN(C(=O)/C=C/c5ccc(Cl)c(Cl)c5)CC4)CC3)c2c1 [TCMDC-139854],30.15
14,CC(C)NCc1ccc(OCc2cccc(COc3ccc(CNC(C)C)cc3I)c2)c(I)c1 [TCMDC-137259],114.3
15,CCN(CC)CC#Cc1ccc2[nH]c(C)c(Cl)c(=O)c2c1 [TCMDC-136162],0.7622
16,Cc1[nH]c(C)c(-c2ccc(OCc3cc(C(F)(F)F)cc(C(F)(F)F)c3)nc2)c(=O)c1Br [TCMDC-135815],65.31
17,O=C(/C=C/c1ccc(C(F)(F)F)cc1)NCCCCCN1CCCN(C(=O)Nc2ccc(Cl)c(C(F)(F)F)c2)CC1 [TCMDC-136105],-22.56
18,Cc1cc(N2CCCN(C)CC2)nc(Nc2ccc(Br)cc2)n1 [TCMDC-137014],8.487
19,COc1ccc2c(=O)c(Br)c(C)[nH]c2c1 [TCMDC-137426],72.62
20,Cc1ccnc(NC(c2cccc(Cl)c2Cl)c2ccc3cccnc3c2O)c1 (stereo not drawn) [TCMDC-123997],94.28
21,CCCN1CCN(CCCNC(=O)c2cc3c(Cl)nc4ccc(C)cc4c3s2)CC1 [TCMDC-124441],16.62
